# Assay results published in PubChem BioAssay AID2172 (The Scripps Research Institute Molecular Screening Center, 2009).
# Some of the results follow. Active and inactive are the calls of the source. How the calls were made is not given here.
# Experiment: DNA intercalator displacement (FID) – biochemical, fluorescence, counter-screen for HCV NS3 helicase inhibitor project, dose response (AID 2172)
# Conditions: fluorescent intercalator displacement from DNA
smiles,measurement,value
COc1ccc(N2C(=O)/C(=C/c3ccco3)C(=O)NC2=S)cc1,IC50,28.9 µM (inactive)
